Test results: the supplement of paper PMC10037445
± gives the standard deviation of the averaged measurements. Over roughly 2,900 compounds, “NF-kB SEAP reporter activity, fold change vs agonist alone” has its median near 0.99; the highest 2% begin near 2.6. The list comes from a sample in which the highest values are over-represented; it also holds similar structures and randomly drawn compounds.

Assays:
RAW-Dual [1] = assay: NF-kB SEAP reporter activity, fold change vs agonist alone; higher = enhanced NF-kB activity
In short: (§1)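 After 50 nL of library stock was delivered by pin tool to RAW-Dual macrophages (50,000 cells/well, DMEM, 384-well plates), a PRR agonist was added 1 h later and the plates were kept at 37 °C, 5% CO2. Twenty hours later, IRF was read from supernatant by QuantiLuc luminescence and NF-κB by QuantiBlue absorbance at 620 nm. Reporter activity is stated as fold change over agonist-alone wells. Wells with IncuCyte confluency under 70% of agonist controls in both mask sets were counted as cytotoxic.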

RAW-Dual [2] = assay: NF-kB SEAP reporter activity, fold change vs agonist alone; cytotoxicity flag (confluency mask): not cytotoxic; higher = enhanced NF-kB activity
In short: as §1

RAW-Dual [3] = assay: NF-kB SEAP reporter activity, fold change vs agonist alone; cytotoxicity flag (confluency mask): cytotoxic (confluency <70% of control); higher = enhanced NF-kB activity
In short: as §1

[4] = library stock concentration (final ~1000-fold dilution): 10 mM, cytotoxicity flag (confluency mask): not cytotoxic, agonist: Imiquimod (TLR7) […]
[5] = library stock concentration (final ~1000-fold dilution): 10 mM, cytotoxicity flag (confluency mask): not cytotoxic, agonist: MPLA (TLR4) […]
[6] = agonist: ODN 1826 (TLR9) 0.5 ug/mL
[7] = agonist: Pam2CSK4 (TLR2/6) 0.1 ug/mL
[8] = agonist: Pam3CSK4 (TLR2/1) 0.1 ug/mL
[9] = library stock concentration (final ~1000-fold dilution): 10 mM, cytotoxicity flag (confluency mask): cytotoxic (confluency <70% of control), agonist: Imiquimod (TLR7) […]
[10] = library stock concentration (final ~1000-fold dilution): 10 mM, cytotoxicity flag (confluency mask): cytotoxic (confluency <70% of control), agonist: MPLA (TLR4) […]

Structure (SMILES): CCOc1ccc(Cc2cc(C3OC(CO)C(O)C(O)C3O)ccc2Cl)cc1 (configuration not stated)
- NF-kB SEAP reporter activity (RAW-Dual [1]; [4]): 1.04
- NF-kB SEAP reporter activity (RAW-Dual [1]; [5]): 1.03

Structure (SMILES): CCOc1ccc(Cc2cc(C3OC(CO)C(O)C(O)C3O)ccc2Cl)cc1 (configuration not stated) (library stock concentration (final ~1000-fold dilution): 10 mM)
- NF-kB SEAP reporter activity (RAW-Dual [2]; agonist: LPS (TLR4) 0.1 ug/mL): 1.04
- NF-kB SEAP reporter activity (RAW-Dual [2]; [6]): 1.2
- NF-kB SEAP reporter activity (RAW-Dual [2]; [7]): 1.01
- NF-kB SEAP reporter activity (RAW-Dual [2]; [8]): 1.1

Structure (SMILES): CCC1=CC2CN(C1)Cc1c([nH]c3ccccc13)C(C(=O)OC)(c1cc3c(cc1OC)N(C)C1C(O)(C(=O)OC)C(OC(C)=O)C4(CC)C=CCN5CCC31C54)C2 (configuration not stated)
- NF-kB SEAP reporter activity (RAW-Dual [1]; [9]): 2.47
- NF-kB SEAP reporter activity (RAW-Dual [1]; [10]): 2.6

Structure (SMILES): CCC1(O)CC2CN(CCc3c([nH]c4ccccc34)C(C(=O)OC)(c3cc4c(cc3OC)N(C=O)C3C(O)(C(=O)OC)C(OC(C)=O)C5(CC)C=CCN6CCC43C65)C2)C1.O=S(=O)(O)O (configuration not stated)
- NF-kB SEAP reporter activity (RAW-Dual [1]; [4]): 2.54
- NF-kB SEAP reporter activity (RAW-Dual [1]; [5]): 2.37

Structure (SMILES): CCC1(O)CC2CN(CCc3c([nH]c4ccccc34)C(C(=O)OC)(c3cc4c(cc3OC)N(C=O)C3C(O)(C(=O)OC)C(OC(C)=O)C5(CC)C=CCN6CCC43C65)C2)C1.O=S(=O)(O)O (configuration not stated) (library stock concentration (final ~1000-fold dilution): 10 mM)
- NF-kB SEAP reporter activity (RAW-Dual [2]; agonist: LPS (TLR4) 0.1 ug/mL): 5.34
- NF-kB SEAP reporter activity (RAW-Dual [2]; [6]): 3.28
- NF-kB SEAP reporter activity (RAW-Dual [2]; [7]): 1.99
- NF-kB SEAP reporter activity (RAW-Dual [2]; [8]): 2.22

Structure (SMILES): CCC1(O)CC2CN(CCc3c([nH]c4ccccc34)C(C(=O)OC)(c3cc4c(cc3OC)N(C)C3C(O)(C(=O)OC)C(OC(C)=O)C5(CC)C=CCN6CCC43C65)C2)C1.O=S(=O)(O)O (configuration not stated)
- NF-kB SEAP reporter activity (RAW-Dual [1]; [9]): 2.51
- NF-kB SEAP reporter activity (RAW-Dual [1]; [10]): 2.53

Structure (SMILES): CCC1(O)CC2CN(CCc3c([nH]c4ccccc34)C(C(=O)OC)(c3cc4c(cc3OC)N(C)C3C(O)(C(=O)OC)C(OC(C)=O)C5(CC)C=CCN6CCC43C65)C2)C1.O=S(=O)(O)O (configuration not stated) (library stock concentration (final ~1000-fold dilution): 10 mM)
- NF-kB SEAP reporter activity (RAW-Dual [3]; agonist: LPS (TLR4) 0.1 ug/mL): 5.91
- NF-kB SEAP reporter activity (RAW-Dual [3]; [6]): 2.96
- NF-kB SEAP reporter activity (RAW-Dual [3]; [7]): 1.48
- NF-kB SEAP reporter activity (RAW-Dual [3]; [8]): 1.94

Structure (SMILES): CCC1=CC2CN(C1)Cc1c([nH]c3ccccc13)C(C(=O)OC)(c1cc3c(cc1OC)N(C)C1C(O)(C(=O)OC)C(OC(C)=O)C4(CC)C=CCN5CCC31C54)C2 (configuration not stated) (library stock concentration (final ~1000-fold dilution): 10 mM)
- NF-kB SEAP reporter activity (RAW-Dual [3]; agonist: LPS (TLR4) 0.1 ug/mL): 5.34
- NF-kB SEAP reporter activity (RAW-Dual [3]; [6]): 0.35
- NF-kB SEAP reporter activity (RAW-Dual [3]; [7]): 1.78
- NF-kB SEAP reporter activity (RAW-Dual [3]; [8]): 1.95

Structure (SMILES): C=CC(=O)Nc1cc(Nc2nccc(-c3cn(C)c4ccccc34)n2)c(OC)cc1N(C)CCN(C)C.CS(=O)(=O)O
- NF-kB SEAP reporter activity (RAW-Dual [1]; [10]): 1.91

Structure (SMILES): C=CC(=O)Nc1cc(Nc2nccc(-c3cn(C)c4ccccc34)n2)c(OC)cc1N(C)CCN(C)C.CS(=O)(=O)O (library stock concentration (final ~1000-fold dilution): 10 mM)
- NF-kB SEAP reporter activity (RAW-Dual [3]; agonist: LPS (TLR4) 0.1 ug/mL): 2.39
- NF-kB SEAP reporter activity (RAW-Dual [3]; [6]): 0.214
- NF-kB SEAP reporter activity (RAW-Dual [3]; [7]): 1.28
- NF-kB SEAP reporter activity (RAW-Dual [3]; [8]): 0.898

Structure (SMILES): O=[N+]([O-])c1ccc(Nc2ccccc2-c2ccccc2)c2nonc12 (library stock concentration (final ~1000-fold dilution): 10 mM)
- NF-kB SEAP reporter activity (RAW-Dual [2]; agonist: LPS (TLR4) 0.1 ug/mL): 2.02
- NF-kB SEAP reporter activity (RAW-Dual [2]; [6]): 1.02
- NF-kB SEAP reporter activity (RAW-Dual [2]; [7]): 0.555
- NF-kB SEAP reporter activity (RAW-Dual [2]; [8]): 0.754

Structure (SMILES): O=[N+]([O-])c1ccc(Nc2ccccc2-c2ccccc2)c2nonc12
- NF-kB SEAP reporter activity (RAW-Dual [1]; [4]): 0.973
- NF-kB SEAP reporter activity (RAW-Dual [1]; [5]): 1.33

Structure (SMILES): CC(C)(C)C(=O)N1N=CCC1c1ccccc1 (configuration not stated) (library stock concentration (final ~1000-fold dilution): 10 mM)
- NF-kB SEAP reporter activity (RAW-Dual [2]; agonist: LPS (TLR4) 0.1 ug/mL): 1.02 ± 0.095
- NF-kB SEAP reporter activity (RAW-Dual [2]; [6]): 0.9171 ± 0.0045
- NF-kB SEAP reporter activity (RAW-Dual [2]; [7]): 0.983 ± 0.09
- NF-kB SEAP reporter activity (RAW-Dual [2]; [8]): 1.3 ± 0.015

Structure (SMILES): CC(C)(C)C(=O)N1N=CCC1c1ccccc1 (configuration not stated)
- NF-kB SEAP reporter activity (RAW-Dual [1]; [4]): 0.871 ± 0.094
- NF-kB SEAP reporter activity (RAW-Dual [1]; [5]): 1.025 ± 0.0035

Structure (SMILES): O=C(C=Cn1cnc(-c2cc(C(F)(F)F)cc(C(F)(F)F)c2)n1)NNc1cnccn1
- NF-kB SEAP reporter activity (RAW-Dual [1]; [4]): 1.41
- NF-kB SEAP reporter activity (RAW-Dual [1]; [5]): 0.523

Structure (SMILES): O=C(C=Cn1cnc(-c2cc(C(F)(F)F)cc(C(F)(F)F)c2)n1)NNc1cnccn1 (library stock concentration (final ~1000-fold dilution): 10 mM)
- NF-kB SEAP reporter activity (RAW-Dual [2]; agonist: LPS (TLR4) 0.1 ug/mL): 0.255
- NF-kB SEAP reporter activity (RAW-Dual [2]; [6]): 0.841
- NF-kB SEAP reporter activity (RAW-Dual [2]; [7]): 0.42
- NF-kB SEAP reporter activity (RAW-Dual [2]; [8]): 0.428

Structure (SMILES): Cc1ccc(NC(=O)c2ccc(CN3CCC(N(C)C)C3)c(C(F)(F)F)c2)cc1Nc1nccc(-c2cncnc2)n1 (configuration not stated)
- NF-kB SEAP reporter activity (RAW-Dual [1]; [9]): 2.42
- NF-kB SEAP reporter activity (RAW-Dual [1]; [10]): 1.36

Structure (SMILES): Cc1ccc(NC(=O)c2ccc(CN3CCC(N(C)C)C3)c(C(F)(F)F)c2)cc1Nc1nccc(-c2cncnc2)n1 (configuration not stated) (library stock concentration (final ~1000-fold dilution): 10 mM)
- NF-kB SEAP reporter activity (RAW-Dual [3]; agonist: LPS (TLR4) 0.1 ug/mL): 0.247
- NF-kB SEAP reporter activity (RAW-Dual [3]; [6]): 0.833
- NF-kB SEAP reporter activity (RAW-Dual [3]; [7]): 1.4
- NF-kB SEAP reporter activity (RAW-Dual [3]; [8]): 1.16

Structure (SMILES): Cc1nc(NC(=O)N2CCCC2C(N)=O)sc1-c1ccnc(C(C)(C)C(F)(F)F)c1 (configuration not stated)
- NF-kB SEAP reporter activity (RAW-Dual [1]; [4]): 1.35
- NF-kB SEAP reporter activity (RAW-Dual [1]; [5]): 1.13

Structure (SMILES): Cc1nc(NC(=O)N2CCCC2C(N)=O)sc1-c1ccnc(C(C)(C)C(F)(F)F)c1 (configuration not stated) (library stock concentration (final ~1000-fold dilution): 10 mM)
- NF-kB SEAP reporter activity (RAW-Dual [2]; agonist: LPS (TLR4) 0.1 ug/mL): 1.65
- NF-kB SEAP reporter activity (RAW-Dual [2]; [6]): 1.78
- NF-kB SEAP reporter activity (RAW-Dual [2]; [7]): 1.43
- NF-kB SEAP reporter activity (RAW-Dual [2]; [8]): 1.09

Structure (SMILES): C=CC(=O)Nc1cccc(C)c1Nc1ncc2cc(-c3c(Cl)c(OC)cc(OC)c3Cl)ccc2n1 (library stock concentration (final ~1000-fold dilution): 2 mM)
- NF-kB SEAP reporter activity (RAW-Dual [2]; agonist: LPS (TLR4) 0.1 ug/mL): 1.04
- NF-kB SEAP reporter activity (RAW-Dual [2]; [6]): 1.08
- NF-kB SEAP reporter activity (RAW-Dual [2]; [7]): 0.531
- NF-kB SEAP reporter activity (RAW-Dual [2]; [8]): 0.89

Structure (SMILES): C=CC(=O)NC1CCOCC1Nc1ncc2cc(-c3c(Cl)c(OC)cc(OC)c3Cl)ccc2n1 (configuration not stated) (library stock concentration (final ~1000-fold dilution): 10 mM)
- NF-kB SEAP reporter activity (RAW-Dual [2]; agonist: LPS (TLR4) 0.1 ug/mL): 0.691
- NF-kB SEAP reporter activity (RAW-Dual [2]; [6]): 0.827
- NF-kB SEAP reporter activity (RAW-Dual [2]; [7]): 0.34
- NF-kB SEAP reporter activity (RAW-Dual [2]; [8]): 0.478

Structure (SMILES): C=CC(=O)N1CCN(CCCn2c(=O)c(-c3c(Cl)c(OC)cc(OC)c3Cl)cc3cnc(NC)nc32)CC1
- NF-kB SEAP reporter activity (RAW-Dual [1]; [4]): 0.952
- NF-kB SEAP reporter activity (RAW-Dual [1]; [5]): 1.23

Structure (SMILES): C=CC(=O)NC1CCOCC1Nc1ncc2cc(-c3c(Cl)c(OC)cc(OC)c3Cl)ccc2n1 (configuration not stated)
- NF-kB SEAP reporter activity (RAW-Dual [1]; [4]): 0.68
- NF-kB SEAP reporter activity (RAW-Dual [1]; [5]): 0.869

Structure (SMILES): C=CC(=O)Nc1cccc(C)c1Nc1ncc2cc(-c3c(Cl)c(OC)cc(OC)c3Cl)ccc2n1
- NF-kB SEAP reporter activity (RAW-Dual [1]; library stock concentration (final ~1000-fold dilution): 2 mM, cytotoxicity flag (confluency mask): not cytotoxic, agonist: Imiquimod (TLR7) […]): 1.08
- NF-kB SEAP reporter activity (RAW-Dual [1]; library stock concentration (final ~1000-fold dilution): 2 mM, cytotoxicity flag (confluency mask): not cytotoxic, agonist: MPLA (TLR4) […]): 1.2

Structure (SMILES): C=CC(=O)N1CCN(CCCn2c(=O)c(-c3c(Cl)c(OC)cc(OC)c3Cl)cc3cnc(NC)nc32)CC1 (library stock concentration (final ~1000-fold dilution): 10 mM)
- NF-kB SEAP reporter activity (RAW-Dual [2]; agonist: LPS (TLR4) 0.1 ug/mL): 3.2
- NF-kB SEAP reporter activity (RAW-Dual [2]; [6]): 1.05
- NF-kB SEAP reporter activity (RAW-Dual [2]; [7]): 0.933
- NF-kB SEAP reporter activity (RAW-Dual [2]; [8]): 1.15
